Results on seven compounds are retold here after PubChem BioAssay (Tox21).

A short description of experiment [1]: qHTS assay to identify small molecule antagonists of the glucocorticoid receptor (GR) signaling pathway - cell viability counter screen (AID 720693). Note: nearly all actives have a fitted effect of over 55% in size. Note: potency is the fitted concentration of half-maximal effect. Background: Quantitative high-throughput screening tests each substance at several concentrations.
Experiment [2] is described as follows: qHTS assay for identifying genotoxic compounds that show differential cytotoxicity against isogenic chicken DT40 cell lines with known DNA damage response pathways - wild type cell line (AID 743012). Note: nearly all actives have a fitted effect of over 60% in size. Note: potency is the fitted concentration of half-maximal effect. In short, it runs like this: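 CellTiter-Glo luminescence readout of viability in wild type DT40 cells after 40 h compound exposure at 37 C/5% CO2; 300 cells/well; reagent incubated 30 min at room temperature before reading.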

A short description of experiment [3]: qHTS assay for identifying genotoxic compounds that show differential cytotoxicity against isogenic chicken DT40 cell lines with known DNA damage response pathways - Rev3 mutant cell line (AID 743014). Note: nearly all actives have a fitted effect of over 55% in size. Note: potency is the fitted concentration of half-maximal effect.
The nature of experiment [4]: qHTS assay for identifying genotoxic compounds that show differential cytotoxicity against isogenic chicken DT40 cell lines with known DNA damage response pathways - Rad54/Ku70 mutant cell line (AID 743015). Note: nearly all actives have a fitted effect of over 60% in size. Note: potency is the fitted concentration of half-maximal effect.
Experiment [5] in a line: qHTS assay to identify small molecule antagonists of the androgen receptor (AR) signaling pathway - cell viability counter screen (AID 743033; note: nearly all actives have a fitted effect of over 45% in size; note: potency is the fitted concentration of half-maximal effect).
Experiment [6] can be described thus: qHTS assay to identify small molecule antagonists of the androgen receptor (AR) signaling pathway using the MDA cell line - cell viability counter screen (AID 743041; note: nearly all actives have a fitted effect of over 45% in size; note: potency is the fitted concentration of half-maximal effect). The procedure, abridged:
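Cytotoxicity counter screen: MDA-kb2 AR-luc cells, compound + R1881, 16 h, 37C, 0% CO2; CellTiter-Fluor added at 15.5 h, fluorescence read after 30 min.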

A short description of experiment [7]: qHTS assay to identify small molecule antagonists of the thyroid receptor (TR) signaling pathway - cell viability counter screen (AID 743064). Note: nearly all actives have a fitted effect of over 50% in size. Note: potency is the fitted concentration of half-maximal effect. The procedure, abridged: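 Plate GH3.TRE-Luc cells; incubate 4 h at 37 °C; add compound, then T3 to 1 nM final; incubate 23.5 h; add CellTiter-Fluor; incubate 30 min at 37 °C, 5% CO2; read fluorescence.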
Experiment [8] in a line: qHTS assay to identify small molecule antagonists of the thyroid receptor (TR) signaling pathway (AID 743065). Note: nearly all actives have a fitted effect of over 55% in size. Note: potency is the fitted concentration of half-maximal effect. In short, it runs like this: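 GH3.TRE-Luc rat pituitary cells (two TREs driving luciferase) were dosed with compound, then stimulated with 1 nM T3 (final) for 23.5 h at 37 C. ONE-Glo luminescence was the read-out, with CellTiter-Fluor fluorescence as the cytotoxicity counter-screen.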

The subject of experiment [9] is thyroid hormone receptor (rat, GH3 cells). Briefly: qHTS assay to identify small molecule agonists of the thyroid receptor (TR) signaling pathway (AID 743066; calls by dose curve).
Experiment [10] is described as follows: qHTS assay to identify small molecule antagonists of the estrogen receptor alpha (ER-alpha) signaling pathway - cell viability counter screen (AID 743074; calls by dose curve;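 note: HEK293 cells carrying ER-alpha-UAS-bla reporter stimulated with 17beta-estradiol; nearly all actives have a fitted effect of over 45% in size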).
Experiment [11] has as its target Estrogen receptor (Homo sapiens) (UniProt P03372). Briefly: qHTS assay to identify small molecule agonists of the estrogen receptor alpha (ER-alpha) signaling pathway (AID 743075; calls by dose curve;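 note: HEK293 GripTite cells with ER-alpha and UAS-driven beta-lactamase reporter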; note: potency is the fitted concentration of half-maximal effect).
Experiment [12] shares this target. Briefly: qHTS assay to identify small molecule agonists of the estrogen receptor alpha (ER-alpha) signaling pathway using the BG1 cell line (AID 743079). Note: nearly all actives have a fitted effect of over 20% in size.
A short description of experiment [13]: qHTS assay to identify small molecule antagonists of the estrogen receptor alpha (ER-alpha) signaling pathway using the BG1 cell line (AID 743080; calls by dose curve;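 note: BG1 cells stimulated with 17beta-estradiol alongside compound; nearly all actives have a fitted effect of over 25% in size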; note: potency is the fitted concentration of half-maximal effect). In short, it runs like this: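 Seeding, 24 h rest, compound transfer from DMSO, 17beta-estradiol addition, 21.5 h incubation, CellTiter-Fluor (30 min, 37 C), then ONE-Glo (30 min, room temperature): this sequence was run on BG1-Luc-4E2 reporter cells.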

Experiment [14] in a line: qHTS assay to identify small molecule antagonists of the estrogen receptor alpha (ER-alpha) signaling pathway using the BG1 cell line - cell viability counter screen (AID 743081).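 Note: compound given together with 17beta-estradiol as the ER stimulus; nearly all actives have a fitted effect of over 45% in size.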 Note: potency is the fitted concentration of half-maximal effect.
A further experiment concerns the target Aromatase (Homo sapiens) (UniProt P11511). As to the kind of experiment: qHTS assay to identify aromatase inhibitors (AID 743083). Note: nearly all actives have a fitted effect of over 55% in size. Note: potency is the fitted concentration of half-maximal effect.
Experiment [15] deals with Androgen receptor (Homo sapiens) (UniProt P10275). Briefly: qHTS assay to identify small molecule agonists of the androgen receptor (AR) signaling pathway (AID 743036; active = well fitted activation curve with a large enough effect in the signal ratio in the repeat runs, with a control signal flat, not every such curve was filed as active; inconclusive = weak or mixed curves, or effect the other way; inactive = no such curve, though single readings can be large or run the other way; the % refers to the signal ratio). In short, it runs like this: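 Reporter line: GeneBLAzer AR-UAS-bla-GripTite (HEK293). Steps: plate cells, 4 h rest, add compounds, 16 h at 37C, add LiveBLAzer B/G substrate, 2 h at RT, read fluorescence.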

Experiment [16] shares this target. Briefly: qHTS assay to identify small molecule agonists of the androgen receptor (AR) signaling pathway using the MDA cell line (AID 743040; note: nearly all actives have a fitted effect of over 20% in size). The settings on record: MDA-kb2 AR-luc cells, MMTV luciferase, 16 h; activity change: at 70.3 µM (top of the series), stronger effect = higher value. In short, it runs like this: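 Luciferase read-out, ONE-Glo, 30 min RT. Cells: MDA-kb2 AR-luc, MMTV promoter with AR and GR response elements. Compound exposure 16 h, 37C, 0% CO2, after 5 h pre-incubation. qHTS agonist mode.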

For experiment [17] the target is unchanged. Briefly: qHTS assay to identify small molecule antagonists of the androgen receptor (AR) signaling pathway using the MDA cell line (AID 743042; note: nearly all actives have a fitted effect of over 55% in size; note: potency is the fitted concentration of half-maximal effect). In short, it runs like this:
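MDA-kb2 breast carcinoma cells carrying MMTV-luciferase (AR/GR responsive) were co-treated with compounds and the agonist R1881 for 16 h at 37C. Inhibition read as ONE-Glo luminescence; CellTiter-Fluor fluorescence measured in parallel for cytotoxicity.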

The target in experiment [18] is Estrogen receptor (Homo sapiens) (UniProt P03372). As to the kind of experiment: qHTS assay to identify small molecule antagonists of the estrogen receptor alpha (ER-alpha) signaling pathway (AID 743069; active = well fitted curve in the direction sought with a large enough effect in the signal ratio in the repeat runs, not every such curve was filed as active; inconclusive = weak or mixed curves, or effect the other way; inactive = no such curve, though single readings can be large or run the other way; the % refers to the signal ratio). The procedure, abridged: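 Beta-lactamase FRET fluorescence is read after 2 hr at room temperature with LiveBLAzer B/G substrate. Before that, ER-alpha-bla HEK293 cells sit 4 hr after plating, then receive compound plus 17beta-estradiol and incubate 18 hr at 37C.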

Experiment [19] has as its target Androgen receptor (Homo sapiens) (UniProt P10275). As to the kind of experiment: qHTS assay to identify small molecule antagonists of the androgen receptor (AR) signaling pathway (AID 743035; active = well fitted inhibition curve with a large enough effect in the signal ratio in the repeat runs, not every such curve was filed as active; inconclusive = weak or mixed curves, or effect the other way; inactive = no such curve, though single readings can be large or run the other way; the % refers to the signal ratio; note: potency is the fitted concentration of half-maximal effect). In short, it runs like this:
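AR-bla HEK293 reporter cells; 4 h settle at 37C/5% CO2; compound + R1881 agonist, 16 h at 37C; LiveBLAzer B/G FRET substrate 2 h RT; fluorescence intensity read. qHTS format.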

Several values for one entry are separate records, joined by “and”; a condition that tells them apart may be missing. Equal values may be shown once. Where a structure was tested more than once in an assay, its records may differ in their call. Activity calls are given as the source filed them. Unless noted, calls come from the whole dose curve; as a rule, active = well fitted curve in the direction sought with a large enough effect in the repeat runs; inconclusive = weak or mixed curves; inactive = no such curve, though single readings can be large; an effect the other way counts as inactive or inconclusive.

Estrogen receptor (Homo sapiens), sequence (P03372 whole entry, looked up): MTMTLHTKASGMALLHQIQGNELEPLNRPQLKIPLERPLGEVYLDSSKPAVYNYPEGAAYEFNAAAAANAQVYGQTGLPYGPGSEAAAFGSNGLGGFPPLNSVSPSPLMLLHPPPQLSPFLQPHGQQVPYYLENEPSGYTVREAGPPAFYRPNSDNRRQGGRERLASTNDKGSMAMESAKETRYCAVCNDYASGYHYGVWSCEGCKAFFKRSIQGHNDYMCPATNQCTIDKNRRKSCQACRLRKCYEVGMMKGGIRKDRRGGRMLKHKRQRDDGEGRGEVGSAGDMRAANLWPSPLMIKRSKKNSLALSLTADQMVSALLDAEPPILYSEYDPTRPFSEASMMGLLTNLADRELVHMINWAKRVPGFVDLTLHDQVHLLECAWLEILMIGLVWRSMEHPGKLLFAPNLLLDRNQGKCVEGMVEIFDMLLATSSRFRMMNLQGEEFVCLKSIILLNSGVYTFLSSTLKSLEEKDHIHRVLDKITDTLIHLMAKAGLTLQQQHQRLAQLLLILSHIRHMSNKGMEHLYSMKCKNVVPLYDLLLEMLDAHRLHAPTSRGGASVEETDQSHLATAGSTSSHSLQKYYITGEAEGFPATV
Aromatase (Homo sapiens), sequence (P11511 whole entry, looked up): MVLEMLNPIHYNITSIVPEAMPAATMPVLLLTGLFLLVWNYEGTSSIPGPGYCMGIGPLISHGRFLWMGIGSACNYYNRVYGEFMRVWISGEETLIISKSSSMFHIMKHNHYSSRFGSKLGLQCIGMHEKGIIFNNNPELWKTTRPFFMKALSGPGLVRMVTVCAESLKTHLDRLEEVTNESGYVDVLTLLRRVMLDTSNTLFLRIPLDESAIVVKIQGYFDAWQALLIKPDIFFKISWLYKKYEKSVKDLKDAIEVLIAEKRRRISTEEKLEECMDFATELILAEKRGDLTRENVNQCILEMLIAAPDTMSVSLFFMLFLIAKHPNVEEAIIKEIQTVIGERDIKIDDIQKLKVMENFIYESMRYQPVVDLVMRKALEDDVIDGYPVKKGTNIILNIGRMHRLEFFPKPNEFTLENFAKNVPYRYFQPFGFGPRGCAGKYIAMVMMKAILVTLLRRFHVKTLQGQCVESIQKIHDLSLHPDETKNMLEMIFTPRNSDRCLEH
Androgen receptor (Homo sapiens), sequence (P10275 whole entry, looked up): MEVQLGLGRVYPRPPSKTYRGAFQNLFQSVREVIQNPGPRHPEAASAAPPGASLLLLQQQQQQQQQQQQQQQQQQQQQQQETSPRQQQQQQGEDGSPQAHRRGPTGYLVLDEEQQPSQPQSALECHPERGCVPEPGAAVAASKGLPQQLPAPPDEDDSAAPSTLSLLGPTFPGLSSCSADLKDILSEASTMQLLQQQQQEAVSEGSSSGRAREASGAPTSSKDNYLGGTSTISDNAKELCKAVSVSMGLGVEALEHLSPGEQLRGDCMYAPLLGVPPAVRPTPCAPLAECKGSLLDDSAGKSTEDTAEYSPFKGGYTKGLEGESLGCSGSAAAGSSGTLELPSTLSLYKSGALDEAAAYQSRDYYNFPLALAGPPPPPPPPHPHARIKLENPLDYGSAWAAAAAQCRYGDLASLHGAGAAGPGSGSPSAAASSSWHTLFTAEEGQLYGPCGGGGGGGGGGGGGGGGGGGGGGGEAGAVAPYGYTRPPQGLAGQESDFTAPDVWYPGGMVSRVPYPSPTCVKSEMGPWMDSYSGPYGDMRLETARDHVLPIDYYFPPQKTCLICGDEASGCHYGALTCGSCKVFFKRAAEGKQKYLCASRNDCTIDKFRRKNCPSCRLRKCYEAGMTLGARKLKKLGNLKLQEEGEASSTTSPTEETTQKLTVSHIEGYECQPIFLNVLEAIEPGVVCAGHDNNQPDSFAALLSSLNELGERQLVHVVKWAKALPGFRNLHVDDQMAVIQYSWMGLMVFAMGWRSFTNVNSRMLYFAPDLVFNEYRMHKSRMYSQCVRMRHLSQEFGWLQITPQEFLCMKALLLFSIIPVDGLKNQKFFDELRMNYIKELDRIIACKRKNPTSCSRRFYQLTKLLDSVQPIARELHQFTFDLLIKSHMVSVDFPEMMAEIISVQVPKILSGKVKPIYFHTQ

On to `Cc1ccccc1[N+](=O)[O-]`, for which the Potency entry in [1], in [2], in [3], in experiment [4], in [5] and in [6] was “inactive” throughout. Also, the Potency result in experiment [7], in experiment [8], in [9], in [10], in experiment [11] and in [12] was “inactive” in each case. For the same compound, the Potency entry (in experiment [13]; in [14]; in the experiment with Aromatase (Homo sapiens)) was “inactive” each time.

For the compound `C#CCOS(=O)OC1CCCCC1Oc1ccc(C(C)(C)C)cc1` (stereo unspecified), the Potency was 21.9 µM (active) in experiment [1]; 6.12 µM (active) and 2.73 µM (active) in experiment [2]; 3.86 µM (active) and 2.17 µM (active) in experiment [3]; 4.33 µM (active) and 2.43 µM (active) in experiment [4]; 174 nM (active) and 1.74 µM (active) in experiment [5]; 4.33 µM (active) in experiment [6]. For the same compound, the Potency in [7] is 6.86 µM (active); in experiment [8], 4.33 µM (active); in experiment [11] it was “inactive and 2.75 µM [inconclusive] (active)”; in experiment [13] it was 9.7 µM (active); in experiment [14], 27.3 µM (active); in the experiment with Aromatase (Homo sapiens) it was 15.4 µM (active) and 6.86 µM (active). For the same compound, the Potency entry in experiment [9] is “inactive”.

For `CCCCC(CC)COC(=O)c1ccc(C(=O)OCC(CC)CCCC)c(C(=O)OCC(CC)CCCC)c1` (stereo unspecified), the Potency result in experiment [1], in experiment [2], in experiment [3], in experiment [4], in experiment [5] and in [15] was “inactive” throughout. Also, the Potency result in experiment [16], in [6], in [17], in experiment [7], in experiment [8] and in experiment [9] was “inactive” throughout. The Potency entry (in experiment [10]; in [14]; with Aromatase (Homo sapiens)) was “inactive” throughout.

For the compound `c1nc[nH]n1`, the Potency result in experiment [1], in experiment [2], in [3], in experiment [4], in experiment [5] and in experiment [7] was “inactive” throughout. The Potency result in experiment [18], in [10], in experiment [11], in experiment [12], in experiment [13] and in [14] was “inactive” throughout. Besides, the Potency result in the experiment with Aromatase (Homo sapiens) was “inactive”.

Regarding `O=C(CCl)c1ccccc1`, the Potency entry in experiment [1], in [5], in experiment [6], in experiment [9], in experiment [10] and in experiment [14] was “inactive” throughout. Further, in the experiment with Aromatase (Homo sapiens), the Potency result is “inactive”. The Potency result is “inactive and 68.6 µM (active)” in [2]; 54.5 µM (active) in experiment [3]; 61.1 µM (active) in experiment [4]; “inactive and 68.6 µM (active)” in [7].

Turning to `CCc1cccc(CC)c1N(COC)C(=O)CCl`, the Potency entry in experiment [1], in experiment [5], in experiment [15], in experiment [16], in [7] and in [9] was “inactive” in each case. Also, the Potency result in [10], in experiment [11], in experiment [12], in [13] and in experiment [14] was “inactive” throughout. Also, the Potency is 19.3 µM (active) in experiment [2]; 5.91 µM (active) and 5.45 µM (active) in [3]; 29.6 µM (active) and 10.9 µM (active) in experiment [4]; 26.7 µM (active) and 38.9 µM (active) in [19]; 61.1 µM (active) in experiment [17]; 54.5 µM (active) in experiment [8]. In addition, in the experiment with Aromatase (Homo sapiens), the Potency was 61.1 µM (active).

As to `S=C1NCCN1`, the Potency result in experiment [1], in [2], in experiment [3], in experiment [4], in experiment [5] and in experiment [6] was “inactive” throughout. In addition, the Potency entry (in experiment [8]; in experiment [9]; in experiment [10]; in [14]; with Aromatase (Homo sapiens)) was “inactive” in each case.
